This passage reports outcome and AC50 results from PubChem BioAssay (EPA / NIEHS).

In experiment [1] the target is human RAR-related Orphan Receptor gamma (RORg), RORC (gene 6097) (UniProt P51449). In words: ATG_RORg_TRANS: Attagene TRANS-FACTORIAL HepG2 Assay for human RAR-related Orphan Receptor gamma (RORg) (AID 2283011; active = hit-call score of the fitted dose curve at least 0.9, where 1 is the maximum). The gist of the method: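 Readout: reporter transcript induction (RT-PCR, fluorescent primer extension, capillary electrophoresis) after 24 h compound exposure of transiently transfected HepG2 cells carrying a RORg-Gal4 chimera and GAL4-UAS reporters; DMSO served as baseline, with increasing signal fitted.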

Experiment [2] has as its target Retinoic acid receptor RXR-alpha (Homo sapiens) (UniProt P19793). The experiment is described as follows: ATG_RXRa_TRANS: Attagene TRANS-FACTORIAL HepG2 Assay for human Retinoid X Receptor alpha (RXRa) (AID 2283012; active = hit-call score of the fitted dose curve at least 0.9, where 1 is the maximum). In outline:
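HepG2 cells transiently transfected with GAL4-UAS reporter units and chimeric RXRa-Gal4 protein, treated 24 h. Reporter mRNA measured by RT-PCR, fluorescent labelling, HpaI digestion and capillary electrophoresis. Induction fitted against DMSO.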

The target in experiment [3] is human Retinoid X Receptor beta (RXRb), RXRB (gene 6257) (UniProt P28702). The experiment is described as follows: ATG_RXRb_TRANS: Attagene TRANS-FACTORIAL HepG2 Assay for human Retinoid X Receptor beta (RXRb) (AID 2283013; active = hit-call score of the fitted dose curve at least 0.9, where 1 is the maximum). The gist of the method:
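HepG2 cells were transiently transfected with multiplexed GAL4-UAS reporters and a chimeric RXRb-Gal4 construct, then exposed for 24 h. Reporter mRNA was quantified by RT-PCR, FAM labeling, HpaI digestion and capillary electrophoresis; gain of signal was scored against DMSO.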

Experiment [4] concerns the target human Thyroid Receptor alpha (THRa1), THRA (gene 7067) (UniProt P10827). In words: ATG_THRa1_TRANS: Attagene TRANS-FACTORIAL HepG2 Assay for human Thyroid Receptor alpha (THRa1) (AID 2283014; active = hit-call score of the fitted dose curve at least 0.9, where 1 is the maximum). The gist of the method: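 HepG2 cells transiently transfected with multiplexed GAL4-UAS reporter units for exogenous chimeric THRa1-Gal4; reporter mRNA measured 24 h after dosing by RT-PCR, 6-FAM labelling, HpaI digestion and capillary electrophoresis. Gain-of-signal fitted versus DMSO baseline.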

Read-out in experiment [5]: E-selectin (Homo sapiens) (UniProt P16581)
The experiment is described as follows: BSK_3C_Eselectin: BioMAP Diversity Plus: 3C Assay for Eselectin Biomarker Activity (AID 2283015). The conditions noted are these: primary human endothelial cells (HUVEC); actives raise or lower the signal. The gist of the method:
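Primary human umbilical vein endothelial cells (3C system) were dosed with chemical and cell-surface E-selectin measured by ELISA 24 h later. Bidirectional curve fitting used DMSO as negative control and baseline.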

Read-out in experiment [6]: Interleukin-1 alpha (IL1a), IL1A (gene 3552)
In words: BSK_BE3C_IL1a: BioMAP Diversity Plus: BE3C Assay for Interleukin-1 alpha (IL1a) Biomarker Activity (AID 2283016). The following applies: primary human bronchial epithelial cells; actives raise or lower the signal. The gist of the method:
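Human primary bronchial epithelial cells, 24 h chemical exposure; IL-1a quantified by ELISA, fitted bidirectionally against DMSO. Cytotoxicity assessed in parallel by SRB total-protein staining at the time of measurement.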

Read-out in experiment [7]: Monocyte Chemoattractant Protein-1 (MCP1), CCL2 (gene 6347)
In words: BSK_4H_MCP1: BioMAP Diversity Plus: 4H Assay for Monocyte Chemoattractant Protein-1 (MCP1) Biomarker Activity (AID 2283018). The conditions noted are these: primary human endothelial cells (HUVEC); actives raise or lower the signal. In outline: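 Human umbilical vein endothelial cells (4H system) exposed to chemicals for 24 h in 96-well format. MCP-1 measured by ELISA; bidirectional fitting against DMSO, with SRB total-protein staining in parallel cultures for cytotoxicity.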

Read-out in experiment [8]: Human Leukocyte Antigen - DR isotype (HLADR), HLA-DRA (gene 3122)
In words: BSK_3C_HLADR: BioMAP Diversity Plus: 3C Assay for Human Leukocyte Antigen - DR isotype (HLADR) Biomarker Activity (AID 2283019). The conditions noted are these: primary human endothelial cells (HUVEC); actives raise or lower the signal. In outline: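 Primary human umbilical vein endothelial cells (3C system) were dosed with compound and cell-surface HLA-DR was quantified by ELISA at 24 h. Activity was fitted bidirectionally against DMSO as negative control and baseline.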

Read-out in experiment [9]: Interleukin-8 (IL8), CXCL8 (gene 3576)
In words: BSK_3C_IL8: BioMAP Diversity Plus: 3C Assay for Interleukin-8 (IL8) Biomarker Activity (AID 2283020). The conditions noted are these: primary human endothelial cells (HUVEC); actives raise or lower the signal. The gist of the method:
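Primary human umbilical vein endothelial cells were dosed for 24 h. IL-8 was quantified by ELISA and fitted bidirectionally against DMSO. Cytotoxicity was assessed in parallel cultures by SRB staining at 560 nm.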

Read-out in experiment [10]: Monokine induced gamma interferon (MIG), CXCL9 (gene 4283)
In words: BSK_3C_MIG: BioMAP Diversity Plus: 3C Assay for Monokine induced gamma interferon (MIG) Biomarker Activity (AID 2283021). The conditions noted are these: primary human endothelial cells (HUVEC); actives raise or lower the signal. In outline:
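HUVEC primary endothelial cultures dosed with chemical; MIG quantified by ELISA at 24 h. Data fitted bidirectionally against DMSO control, with parallel SRB total-protein staining for cytotoxicity.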

Experiment [11] addresses human Vitamin D Receptor (VDR), VDR (gene 7421) (UniProt P11473). The experiment is described as follows: ATG_VDR_TRANS: Attagene TRANS-FACTORIAL HepG2 Assay for human Vitamin D Receptor (VDR) (AID 2283022; active = hit-call score of the fitted dose curve at least 0.9, where 1 is the maximum). The gist of the method: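 HepG2 cells were transiently transfected with multiple GAL4-UAS reporter units, so signal reflects exogenous chimeric receptor-Gal4 activity. After 24 h compound exposure, reporter mRNA was measured by RT-PCR, fluorescent labelling and capillary electrophoresis, fitted for gain of signal versus DMSO.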

Experiment [12] can be described thus: BSK_3C_SRB: Viability Assessment in the BioMAP Diversity Plus: 3C Assay (AID 2283023).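 Note: fitted both ways against DMSO so a hit may be signal rise or drop.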 The following applies: primary human endothelial cells (HUVEC). The gist of the method: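 Primary human umbilical vein endothelial cells in the 3C system were read 24 h after compound dosing. Total protein was stained with 0.1% sulforhodamine B after 10% TCA fixation and read at 560 nm, with bidirectional fitting against DMSO as baseline.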

Read-out in experiment [13]: Matrix Metallopeptidase 1 (MMP1), MMP1 (gene 4312)
The experiment is described as follows: BSK_BE3C_MMP1: BioMAP Diversity Plus: BE3C Assay for Matrix Metallopeptidase 1 (MMP1) Biomarker Activity (AID 2283024). The conditions noted are these: primary human bronchial epithelial cells; actives raise or lower the signal. The gist of the method: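 Human primary bronchial epithelial cells (BE3C system) dosed for 24 h; MMP-1 quantified by ELISA. Bidirectional fit against DMSO; cytotoxicity tracked in parallel cultures by SRB total-protein staining.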

Experiment [14] can be described thus: BSK_3C_Vis: BioMAP Diversity Plus: 3C Assay for Morphology Visualization (AID 2283025).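 Note: fitted both ways so gain or loss versus DMSO counts.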 The following applies: primary human endothelial cells (HUVEC). In outline: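 Human umbilical vein endothelial cell morphology was inspected by light microscopy 24 h after chemical dosing; scored bidirectionally relative to DMSO.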
Read-out in experiment [15]: Pselectin, SELP (gene 6403)
The experiment is described as follows: BSK_4H_Pselectin: BioMAP Diversity Plus: 4H Assay for Pselectin Biomarker Activity (AID 2283026). The following applies: primary human endothelial cells (HUVEC); actives raise or lower the signal. In outline:
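Primary human umbilical vein endothelial cells were treated 24 h, and cell-surface P-selectin was then quantified by ELISA. Bidirectional fit versus DMSO; cytotoxicity checked in parallel cultures by SRB total-protein staining.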

Experiment [16] in a line: BSK_4H_SRB: Viability Assessment in the BioMAP Diversity Plus: 4H Assay (AID 2283027).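 Note: cells exposed to compound for 24 h before staining.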 The following applies: primary human endothelial cells (HUVEC). In outline:
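Absorbance at 560 nm of SRB-stained total protein served as the viability read-out in confluent primary human umbilical vein endothelium 24 h after chemical treatment. Curves were fitted bidirectionally against DMSO as negative control.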

Experiment [17] can be described thus: BSK_BE3C_SRB: Viability Assessment in the BioMAP Diversity Plus: BE3C Assay (AID 2283028). The following applies: primary human bronchial epithelial cells. In outline:
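Human primary bronchial epithelial cells were exposed to test chemicals for 24 h. Total protein in parallel cultures was then measured by staining with 0.1% sulforhodamine B after 10% TCA fixation, with absorbance read at 560 nm. Activity was fitted bidirectionally against DMSO.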

Read-out in experiment [18]: Thrombomodulin, THBD (gene 7056)
In words: BSK_3C_Thrombomodulin: BioMAP Diversity Plus: 3C Assay for Thrombomodulin Biomarker Activity (AID 2283029). The following applies: primary human endothelial cells (HUVEC); actives raise or lower the signal. The gist of the method:
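Human umbilical vein endothelial cells were exposed to chemicals for 24 h; cell-surface thrombomodulin quantified by ELISA, with bidirectional fitting against DMSO baseline.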

Read-out in experiment [19]: Urokinase-type plasminogen activator receptor (uPAR), PLAUR (gene 5329)
In words: BSK_4H_uPAR: BioMAP Diversity Plus: 4H Assay for Urokinase-type plasminogen activator receptor (uPAR) Biomarker Activity (AID 2283030). The following applies: primary human endothelial cells (HUVEC); actives raise or lower the signal. In outline: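 Primary human umbilical vein endothelial cells were exposed to chemical for 24 h before cell-surface uPAR was quantified by ELISA. Activity was fitted bidirectionally against the DMSO negative control baseline.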

Read-out in experiment [20]: Monocyte Chemoattractant Protein-1 (MCP1), CCL2 (gene 6347)
In words: BSK_3C_MCP1: BioMAP Diversity Plus: 3C Assay for Monocyte Chemoattractant Protein-1 (MCP1) Biomarker Activity (AID 2283017). The following applies: primary human endothelial cells (HUVEC); actives raise or lower the signal. In outline:
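Primary human umbilical vein endothelial cells (3C system) were exposed to test chemical for 24 h, after which MCP-1 was quantified by ELISA. Activity was fitted bidirectionally against DMSO as negative control and baseline.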

Results filed as inconclusive are left out. Some structures have more than one record in an assay (separate samples or runs), and their calls can disagree. Active and inactive are the calls of the source. Rule for the calls, unless noted: active = hit-call score of the fitted dose curve at least 0.9, where 1 is the maximum; inactive = score below 0.9.

Chain of E-selectin (Homo sapiens) (P16581 whole entry, looked up): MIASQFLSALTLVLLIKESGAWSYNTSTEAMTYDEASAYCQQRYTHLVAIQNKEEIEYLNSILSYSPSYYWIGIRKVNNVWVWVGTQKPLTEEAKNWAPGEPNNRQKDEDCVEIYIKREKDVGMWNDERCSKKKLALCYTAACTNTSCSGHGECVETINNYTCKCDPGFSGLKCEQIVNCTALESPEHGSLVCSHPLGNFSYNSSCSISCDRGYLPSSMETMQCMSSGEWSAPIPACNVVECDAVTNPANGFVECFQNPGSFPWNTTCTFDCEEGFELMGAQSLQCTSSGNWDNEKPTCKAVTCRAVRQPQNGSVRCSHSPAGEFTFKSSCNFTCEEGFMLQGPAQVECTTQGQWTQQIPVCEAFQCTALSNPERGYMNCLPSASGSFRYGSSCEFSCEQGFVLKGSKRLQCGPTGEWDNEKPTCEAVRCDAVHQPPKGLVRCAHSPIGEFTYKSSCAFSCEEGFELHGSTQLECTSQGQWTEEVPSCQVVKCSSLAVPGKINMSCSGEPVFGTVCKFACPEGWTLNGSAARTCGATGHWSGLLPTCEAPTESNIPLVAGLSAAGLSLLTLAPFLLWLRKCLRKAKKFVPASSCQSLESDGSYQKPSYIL
Chain of human Vitamin D Receptor (VDR), VDR (gene 7421) (P11473 whole entry, looked up, the tested form may be a part): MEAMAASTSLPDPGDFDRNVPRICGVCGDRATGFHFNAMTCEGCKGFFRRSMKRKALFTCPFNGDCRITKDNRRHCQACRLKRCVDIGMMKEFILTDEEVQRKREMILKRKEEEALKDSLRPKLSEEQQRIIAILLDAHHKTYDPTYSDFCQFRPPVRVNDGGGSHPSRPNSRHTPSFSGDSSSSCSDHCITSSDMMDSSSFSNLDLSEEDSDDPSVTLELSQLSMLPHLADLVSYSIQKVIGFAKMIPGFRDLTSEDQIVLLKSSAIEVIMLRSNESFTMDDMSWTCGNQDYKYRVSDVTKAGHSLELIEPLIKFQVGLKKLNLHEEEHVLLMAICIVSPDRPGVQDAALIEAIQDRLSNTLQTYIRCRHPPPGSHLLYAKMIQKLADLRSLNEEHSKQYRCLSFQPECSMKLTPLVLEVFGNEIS
Chain of human Thyroid Receptor alpha (THRa1), THRA (gene 7067) (P10827 whole entry, looked up, the tested form may be a part): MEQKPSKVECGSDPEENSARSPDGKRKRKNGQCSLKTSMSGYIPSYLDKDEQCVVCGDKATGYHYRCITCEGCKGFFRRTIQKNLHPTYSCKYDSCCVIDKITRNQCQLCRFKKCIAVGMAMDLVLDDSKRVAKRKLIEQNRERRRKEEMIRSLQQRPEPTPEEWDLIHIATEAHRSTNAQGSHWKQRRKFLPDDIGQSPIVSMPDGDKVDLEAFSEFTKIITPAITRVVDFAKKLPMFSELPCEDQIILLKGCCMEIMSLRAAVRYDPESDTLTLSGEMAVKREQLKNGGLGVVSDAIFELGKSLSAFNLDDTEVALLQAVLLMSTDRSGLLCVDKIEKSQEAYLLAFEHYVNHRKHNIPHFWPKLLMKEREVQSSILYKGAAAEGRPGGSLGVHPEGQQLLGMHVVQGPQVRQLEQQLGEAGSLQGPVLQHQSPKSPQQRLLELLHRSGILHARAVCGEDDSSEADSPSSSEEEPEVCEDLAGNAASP
Chain of Retinoic acid receptor RXR-alpha (Homo sapiens) (P19793 whole entry, looked up, the tested form may be a part): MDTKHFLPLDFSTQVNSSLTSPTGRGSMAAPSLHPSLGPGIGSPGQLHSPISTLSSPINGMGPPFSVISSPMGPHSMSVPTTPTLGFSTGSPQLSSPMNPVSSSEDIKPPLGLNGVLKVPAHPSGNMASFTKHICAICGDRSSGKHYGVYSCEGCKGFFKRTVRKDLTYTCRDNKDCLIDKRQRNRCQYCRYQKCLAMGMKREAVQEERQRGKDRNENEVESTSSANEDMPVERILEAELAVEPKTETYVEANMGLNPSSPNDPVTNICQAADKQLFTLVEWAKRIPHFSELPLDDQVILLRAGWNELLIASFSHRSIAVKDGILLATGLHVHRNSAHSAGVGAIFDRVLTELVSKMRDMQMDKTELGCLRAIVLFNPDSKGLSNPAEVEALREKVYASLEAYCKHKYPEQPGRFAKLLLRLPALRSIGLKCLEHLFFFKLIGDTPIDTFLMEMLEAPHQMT
Chain of human RAR-related Orphan Receptor gamma (RORg), RORC (gene 6097) (P51449 whole entry, looked up, the tested form may be a part): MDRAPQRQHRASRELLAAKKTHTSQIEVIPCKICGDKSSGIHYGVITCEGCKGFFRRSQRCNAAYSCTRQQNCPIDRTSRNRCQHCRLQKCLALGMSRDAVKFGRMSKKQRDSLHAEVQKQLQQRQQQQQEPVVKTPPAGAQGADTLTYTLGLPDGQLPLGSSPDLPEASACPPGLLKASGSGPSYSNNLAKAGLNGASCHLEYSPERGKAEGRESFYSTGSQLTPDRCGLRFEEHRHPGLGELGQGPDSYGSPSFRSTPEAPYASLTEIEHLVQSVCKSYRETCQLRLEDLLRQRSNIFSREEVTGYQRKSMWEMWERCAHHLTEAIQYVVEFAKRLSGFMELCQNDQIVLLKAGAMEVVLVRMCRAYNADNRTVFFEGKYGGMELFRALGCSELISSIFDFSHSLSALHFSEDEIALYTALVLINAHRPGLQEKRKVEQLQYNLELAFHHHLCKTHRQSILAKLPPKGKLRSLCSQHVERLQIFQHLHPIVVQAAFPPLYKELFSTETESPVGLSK
Chain of human Retinoid X Receptor beta (RXRb), RXRB (gene 6257) (P28702 whole entry, looked up, the tested form may be a part): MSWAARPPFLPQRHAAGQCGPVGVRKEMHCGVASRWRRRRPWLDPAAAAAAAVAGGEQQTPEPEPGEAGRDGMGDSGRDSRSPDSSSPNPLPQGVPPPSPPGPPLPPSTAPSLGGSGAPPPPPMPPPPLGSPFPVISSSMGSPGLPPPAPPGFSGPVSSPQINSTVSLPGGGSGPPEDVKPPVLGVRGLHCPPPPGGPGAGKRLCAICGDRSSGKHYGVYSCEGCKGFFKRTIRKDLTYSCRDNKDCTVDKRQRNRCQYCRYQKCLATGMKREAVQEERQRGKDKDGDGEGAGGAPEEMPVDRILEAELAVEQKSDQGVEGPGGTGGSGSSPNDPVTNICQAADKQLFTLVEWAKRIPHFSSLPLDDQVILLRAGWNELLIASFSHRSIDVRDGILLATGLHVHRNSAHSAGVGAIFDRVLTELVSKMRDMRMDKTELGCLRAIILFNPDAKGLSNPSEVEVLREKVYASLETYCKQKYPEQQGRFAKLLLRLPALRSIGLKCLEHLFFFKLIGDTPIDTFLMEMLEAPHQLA

In the case of `COc1ccc(N)cc1`, the compound was called inactive in experiment [1].
As to `CCOP(=S)(OCC)Oc1ccc(Cl)cc1Cl`, the call in [1], in [2] and in experiment [4] was inactive. Besides, in experiment [3], the AC50 – broadly, the midpoint of the concentration-response curve, whichever way the signal moves – was 27.6 µM (active).
For `NC(=O)CCl`, the call in experiment [1], in experiment [2], in [3], in experiment [4], in experiment [5] and in experiment [6] was inactive. For the same compound, the result in [7], in experiment [8], in [9], in experiment [10], in experiment [11] and in experiment [12] was inactive. Further, the result in experiment [13], in experiment [14], in experiment [15], in [16], in experiment [17] and in experiment [18] was inactive. Moreover, the result in experiment [19] was inactive.
Take `BrCC(Br)c1ccccc1` (centres undefined): the call in [1] and in experiment [2] was inactive.
Turning to `Brc1c(Br)c(Br)c(Oc2c(Br)c(Br)c(Br)c(Br)c2Br)c(Br)c1Br`, the result in [1], in [2], in [3] and in [11] was inactive.
`O=c1nc(O)n(Cl)c(=O)n1Cl`: the compound was classed as inactive in experiment [1], in experiment [2], in experiment [3] and in experiment [4].
For `O=C(O)CC(O)(CC(=O)O)C(=O)O`, the outcome in experiment [1], in experiment [2], in experiment [3] and in experiment [11] was inactive. Further, the figures for the AC50 in experiment [2] and in [3] were 5.06 µM (active) and 1.11 µM (active), respectively.
With `CS(=O)(=O)c1ccc(C(=O)C2C(=O)CCCC2=O)c(Cl)c1COCC(F)(F)F`, the compound was classed as inactive in experiment [1] and in experiment [2].
As for `CCCCC(CC)C(=O)Cl` (centres undefined), the compound was classed as inactive in experiment [1].
Consider `C=CCCl`, for which, in [1], the call was inactive.
As to `Fc1cccc(Cl)c1CCl`, the call in experiment [1], in [2], in experiment [3] and in experiment [4] was inactive.
For `CCOC(=O)CC(=O)CCl`, the result in [1], in [2], in [3], in experiment [20], in [7] and in [10] was inactive. The result in experiment [12], in [13], in experiment [14], in experiment [16], in experiment [17] and in experiment [19] was inactive. Besides, the AC50 in [4] was 100 µM (active); in [5], 20 µM (active); in experiment [6], 20 µM (active); in [9], 3.97 µM (active); in experiment [15] it was 11 µM (active); in [18], 4.35 µM (active).
On to `Cc1cc(Cl)ccc1N`, for which the compound was called inactive in experiment [1], in experiment [2], in [3], in [4], in [5] and in experiment [6]. In addition, the result in [20], in experiment [7], in [8], in experiment [9], in [10] and in experiment [12] was inactive. Further, the result in experiment [13], in experiment [14], in experiment [15], in [16], in experiment [17] and in [18] was inactive. In experiment [19], the result was inactive.
With `CC(C=O)Cc1ccc2c(c1)OCO2` (centres undefined), the compound was classed as inactive in experiment [1], in experiment [2], in experiment [3], in [4], in experiment [5] and in experiment [6]. The outcome in experiment [7], in [8], in experiment [9], in experiment [10], in [11] and in experiment [12] was inactive. In addition, the result in experiment [13], in experiment [14], in [15], in experiment [16], in experiment [17] and in experiment [18] was inactive. Besides, the result in experiment [19] was inactive.
